Mtb bLac sens = beta-lactam sensitization of Mtb H37Rv, H37Rv; M. tuberculosis H37Rv growth with meropenem, percent inhibition; inhibition, % at 25 µM; actives 0.27% (n = 330,000); AID 434955, 2010;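 note: growth measured after seven days incubation then overnight dye step; 0% = bacteria only wells and 100% = bacteria with antibiotic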
FBA Mtb inh = Mtb FBA enzyme inhibitors, primary screen, biochemical, fluorescence, strain H37Rv; Fructose-bisphosphate aldolase (Mycobacterium tuberculosis (strain ATCC 25618 / H37Rv)), …; purified M. tuberculosis FBA, fluorescence read-out; inhibition, % at 1 µM; actives 2.3% (n = 360,000); AID 588726, 2011; in the data active = inhibition above about 27%;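 note: 0% = vehicle and 100% = reference inhibitor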
RecA splice inh = Mtb RecA intein splicing inhibitors, primary screen, biochemical, fluorescence, HTS; Protein RecA (Mycobacterium tuberculosis (strain ATCC 25618 / H37Rv)), P9WHJ3; cell-free RecA intein splicing; inhibition, % (concentration not given with the values); actives 0.75% (n = 290,000); AID 2221, 2009; in the data active = inhibition above about 30%;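 note: 0% = vehicle wells and 100% = reference inhibitor control wells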
Rv3671c protease = Rv3671c serine protease inhibitors, primary screen, biochemical, fluorescence polarization, M. tuberculosis H37Rv | AID 2606, 2010 | inhibition, % at 5.96 µM | actives 0.048% (n = 320,000) | P9WHR9; in the data active = inhibition above about 38%;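 note: extracellular domain of Rv3671c used as enzyme; 0% = enzyme with DMSO and 100% = no enzyme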
Target sequence (P9WHR9 whole entry, looked up, the tested form may be a part): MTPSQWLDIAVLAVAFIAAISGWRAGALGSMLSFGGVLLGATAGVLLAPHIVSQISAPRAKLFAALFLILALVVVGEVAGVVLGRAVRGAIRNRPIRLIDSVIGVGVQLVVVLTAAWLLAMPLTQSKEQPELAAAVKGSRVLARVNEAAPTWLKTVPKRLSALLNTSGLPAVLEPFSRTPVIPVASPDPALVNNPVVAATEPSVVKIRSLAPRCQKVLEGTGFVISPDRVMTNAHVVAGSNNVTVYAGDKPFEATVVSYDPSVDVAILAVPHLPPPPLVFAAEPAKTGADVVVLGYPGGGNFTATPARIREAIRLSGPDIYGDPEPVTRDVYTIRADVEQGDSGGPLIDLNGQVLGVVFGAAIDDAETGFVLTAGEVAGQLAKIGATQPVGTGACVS
Mtb UGM inh = M. tuberculosis UGM enzyme inhibitors, primary screen, biochemical, fluorescence polarization, single point. UDP-galactopyranose mutase (Mycobacterium tuberculosis (strain ATCC 25618 / H37Rv)), …. inhibition, % at 10 µM. AID 504406, 2011. actives 0.06% (n = 320,000). purified UGM, fluorescence polarization probe displacement; in the data active = inhibition above about 10%, passing the limit was not always enough
GDH-TPI counter = GDH-TPI coupling enzyme inhibitors, primary screen, artefact control for M. tuberculosis FBA inhibitor project, biochemical, absorbance, full deck | GDH-TPI coupled enzyme counterscreen, NADH absorbance | inhibition, % at 4.8 µM | actives 1.2% (n = 360,000); in the data active = inhibition above about 30%;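 note: 0% = DMSO wells and 100% = wells lacking the enzyme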
GFP chromo cs = counter-screen: blocks GFP chromophore formation, dose response, counter-screen, biochemical, fluorescence, homogeneous; shares compounds with RecA splice inh; cell-free GFP chromophore formation; EC50, µM; actives 83% (n = 2,100); AID 434968, 2010
Numbers without * were called inactive. A selection: hits, their analogues and other compounds. The true share with any hit is near 4%. Unless noted, the rule behind the calls is not given here.

What do the screens show for `COc1ccc(C2C(O)C(c3c[nH]c4ccccc34)=NN2C(=O)CCl)cc1` (stereo unspecified)?
Mtb bLac sens: 99; FBA Mtb inh: 16; RecA splice inh: 87*; Rv3671c protease: 29; Mtb UGM inh: -1; GDH-TPI counter: 19; GFP chromo cs: 2.3*

Results for CC(=O)N1CCN(CCN=Cc2c(O)n(-c3ccc(F)cc3)c(=S)[nH]c2=O)CC1 ?
Mtb bLac sens: -1; FBA Mtb inh: -2; RecA splice inh: -1; Rv3671c protease: -3; Mtb UGM inh: 5; GDH-TPI counter: 14

How did CCCCc1cc(=O)oc2c(C)c(OCC(=O)NCCN3CCOCC3)ccc12 do in these assays?
Mtb bLac sens: 0; FBA Mtb inh: 20; RecA splice inh: 0; Rv3671c protease: -17; Mtb UGM inh: 2; GDH-TPI counter: 22

How did Cc1ccc2c(c1)C1CN(C)CCC1N2S(=O)(=O)c1ccccc1F (stereo unspecified) do in these assays?
Mtb bLac sens: -6; FBA Mtb inh: 0; Rv3671c protease: -6; Mtb UGM inh: -1; GDH-TPI counter: -1

Results for CC[C@@H](C)[C@H](NC(=O)Cc1c(C)c2c(cc(C)c3c(C)c(C)oc32)oc1=O)C(=O)O ?
Mtb bLac sens: 4; FBA Mtb inh: 27; RecA splice inh: -30; Mtb UGM inh: -3; GDH-TPI counter: 10

Results for Cc1ccc(S(=O)(=O)Oc2ccc(C(c3c(C)[nH][nH]c3=O)c3c(C)[nH][nH]c3=O)cc2)cc1 ?
Mtb bLac sens: -8; FBA Mtb inh: 3; RecA splice inh: 97*; Rv3671c protease: -7; Mtb UGM inh: -1; GDH-TPI counter: 6; GFP chromo cs: >38

Results for COC(=O)c1nc2nc(C)cc(C(F)(F)F)n2n1 ?
Mtb bLac sens: -10; FBA Mtb inh: -3; RecA splice inh: -1; Rv3671c protease: 5; Mtb UGM inh: 2; GDH-TPI counter: -2

What do the screens show for `Cc1nc2nc(-c3ccccc3)[nH]n2c(=O)c1C`?
FBA Mtb inh: 13; RecA splice inh: 0; Rv3671c protease: 6; Mtb UGM inh: 0; GDH-TPI counter: 10

Results for CCc1[nH]nc2c1C(C(C)C)C(C#N)=C(N)O2 (stereo unspecified) ?
Mtb bLac sens: 11; FBA Mtb inh: 0; RecA splice inh: 3; Rv3671c protease: 3; Mtb UGM inh: -1; GDH-TPI counter: -1

What do the screens show for `O=c1c2nncn2c2cc(C(F)(F)F)ccc2n1CCNc1ncc(C(F)(F)F)cc1Cl`?
Mtb bLac sens: -1; FBA Mtb inh: 0; RecA splice inh: 3; Rv3671c protease: -4; Mtb UGM inh: 4; GDH-TPI counter: 3

What do the screens show for `CCCC(=O)OCCNc1cc(SCc2ccco2)c2nonc2c1[N+](=O)[O-]`?
Mtb bLac sens: 100; FBA Mtb inh: -6; RecA splice inh: 79*; Rv3671c protease: -18; Mtb UGM inh: 3; GDH-TPI counter: 9; GFP chromo cs: 8.6*

How did COc1ccc(-n2c(CCC(=O)O)ccc2-c2ccc(F)cc2)c(OC)c1 do in these assays?
Mtb bLac sens: -4; FBA Mtb inh: 3; RecA splice inh: 1; Rv3671c protease: 0; Mtb UGM inh: 2; GDH-TPI counter: 6

How did COC(=O)[C@@]1(Cc2ccccc2)[C@@H]2C(=CC(=O)[C@H]2CC(=O)C(=O)N(C)C)CN1C(=O)c1ccccc1 do in these assays?
Mtb bLac sens: -7; FBA Mtb inh: 2; RecA splice inh: 70*; Rv3671c protease: 3; Mtb UGM inh: 2; GDH-TPI counter: 4; GFP chromo cs: 16*

What do the screens show for `O=Cc1ccc(Sc2nnc(-c3ccccc3)o2)c([N+](=O)[O-])c1`?
Mtb bLac sens: 1; FBA Mtb inh: -1; RecA splice inh: 55*; Rv3671c protease: 4; Mtb UGM inh: 0; GDH-TPI counter: 16; GFP chromo cs: 26*

Results for O=C(CNC(=O)C1CCCCC1)NCc1ccco1 ?
Mtb bLac sens: -1; FBA Mtb inh: 3; RecA splice inh: 1; Rv3671c protease: 2; Mtb UGM inh: 2; GDH-TPI counter: 5

What do the screens show for `CCOc1cc(C(c2c(C)[nH][nH]c2=O)c2c(C)[nH][nH]c2=O)ccc1OC(=O)c1cccc([N+](=O)[O-])c1`?
Mtb bLac sens: 21; FBA Mtb inh: -3; RecA splice inh: 92*; Rv3671c protease: -13; Mtb UGM inh: 1; GDH-TPI counter: 1; GFP chromo cs: 0.44*

How did O=C(COC(=O)/C=C/c1ccccc1)NCc1ccco1 do in these assays?
FBA Mtb inh: 6; GDH-TPI counter: -4

How did CCc1ccc(Nc2n[n+](-c3ccccc3)c(-c3c(Cl)cccc3Cl)s2)cc1 do in these assays?
Mtb bLac sens: 100; FBA Mtb inh: 1; RecA splice inh: 49*; Rv3671c protease: 12; Mtb UGM inh: 2; GDH-TPI counter: 17; GFP chromo cs: 16*

What do the screens show for `Nc1ccc2nc(CCCCc3nc4ccccc4[nH]3)[nH]c2c1`?
Mtb bLac sens: 2; FBA Mtb inh: 4; RecA splice inh: 36*; Mtb UGM inh: -3; GDH-TPI counter: 6; GFP chromo cs: >38

What do the screens show for `Cc1cc(F)ccc1NC(=O)c1ccc(NS(=O)(=O)c2cccs2)cc1`?
FBA Mtb inh: -1; GDH-TPI counter: -7

Results for O=C(c1ccncc1)N1CCN(S(=O)(=O)c2cccc(C(F)(F)F)c2)CC1 ?
Mtb bLac sens: 4; FBA Mtb inh: -1; Rv3671c protease: 12; Mtb UGM inh: 0; GDH-TPI counter: 0

Results for Cn1c(O)c(C2=NN(C(=O)CCl)C(c3ccccc3)C2)c(=O)n(C)c1=O (stereo unspecified) ?
Mtb bLac sens: 42; FBA Mtb inh: 3; RecA splice inh: 45*; Rv3671c protease: 2; Mtb UGM inh: 0; GDH-TPI counter: 17; GFP chromo cs: 5.8*

What do the screens show for `O=C(O)c1ccc(NC(=O)c2ccccc2NC(=O)c2ccccc2Br)cc1`?
Mtb bLac sens: -7; FBA Mtb inh: 2; RecA splice inh: -1; Rv3671c protease: 2; Mtb UGM inh: 0; GDH-TPI counter: -2

How did O=C1/C(=C/Nc2ccc3c(c2)OCO3)CCc2ccccc21 do in these assays?
Mtb bLac sens: 91; FBA Mtb inh: -5; RecA splice inh: 49*; Rv3671c protease: -5; Mtb UGM inh: -1; GDH-TPI counter: 5; GFP chromo cs: 3.2*

What do the screens show for `Cc1ccc(S(=O)(=O)N2CCCC2)cc1C(=O)NCCN1CCOCC1`?
Mtb bLac sens: 6; FBA Mtb inh: -2; RecA splice inh: -1; Rv3671c protease: -9; Mtb UGM inh: -1; GDH-TPI counter: 5

How did Cc1cc(-c2ccccc2)nc2oc3c(c12)NC(=O)CN(c1ccccc1)C3=O do in these assays?
Mtb bLac sens: -4; FBA Mtb inh: 5; RecA splice inh: 3; Rv3671c protease: 2; Mtb UGM inh: -4; GDH-TPI counter: 10
